# According to PubChem BioAssay (NCI):
# Several values for one entry are separate records, joined by “and”; a condition that tells them apart may be missing. Equal entries are not always repeated. Compounds without any hit were thinned out: in the full panel of roughly 79,000, 15% have a hit. Some structures have more than one record in an assay (separate samples or runs), and their calls can disagree. Activity calls are given as the source filed them. No stated cut-off is given here; in the data, active means growth inhibition above about 70%; inactive means the rest.
# Columns and labels:
# [1] = NCI Yeast Anticancer Drug Screen. Data for the rad52 strain (AID 147);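 further: 0% = growth of vehicle-treated control cultures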; conditions: S. cerevisiae rad52 mutant growth inhibition, stronger effect = higher value
# Procedure, shortened: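 Inhibition of yeast growth, referenced to vehicle controls, was the measured output for a strain with defective DNA damage repair.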
# [2] = NCI Yeast Anticancer Drug Screen. Data for the wt1 strain (AID 149);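 further: 0% = growth of vehicle-treated wt1 cultures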; conditions: S. cerevisiae wt1 strain (SPY 50644) growth inhibition, stronger effect = higher value
# Procedure, shortened: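 Each compound is tested on wt1 yeast and the loss of growth versus vehicle gives the inhibition value.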
# [3] = NCI Yeast Anticancer Drug Screen. Data for the rad50EPP+ strain (AID 151);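 further: 0% = growth of vehicle-treated control cultures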; conditions: S. cerevisiae rad50 mutant strain, stronger effect = higher value
# Procedure, shortened: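 Genetically defined yeast (rad50EPP+, DNA damage repair alteration) is grown with compound, and inhibition of growth is expressed relative to vehicle-treated controls.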
# [4] = NCI Yeast Anticancer Drug Screen. Data for the mgt1 strain (AID 153); conditions: S. cerevisiae mgt1 mutant growth inhibition, stronger effect = higher value
# Procedure, shortened: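 In the mgt1 strain, test compounds were added and growth inhibition was determined relative to vehicle-treated controls.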
# [5] = NCI Yeast Anticancer Drug Screen. Data for the rad50 strain (AID 155);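 further: 0% = growth of vehicle-only cultures of the same strain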; conditions: S. cerevisiae rad50 strain growth inhibition, stronger effect = higher value
# Procedure, shortened: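 Vehicle-treated cultures provide the reference for the growth inhibition reported for compound-exposed, repair-deficient yeast.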
# [6] = NCI Yeast Anticancer Drug Screen. Data for the mec2-1 strain (AID 157); conditions: S. cerevisiae mec2-1 strain, stronger effect = higher value
# Procedure, shortened: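 Each compound was tested on mec2-1 yeast, a strain altered in DNA damage repair or cell cycle control. Growth inhibition is reported relative to vehicle.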
# [7] = NCI Yeast Anticancer Drug Screen. Data for the sgs1 mgt1 strain (AID 161);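 further: 0% = growth of cultures given vehicle only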; conditions: S. cerevisiae sgs1 mgt1 strain, stronger effect = higher value
# Procedure, shortened: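 Test agents were incubated with a DNA-repair-mutant yeast strain. Growth was then read and compared against vehicle-treated controls.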
# [8] = NCI Yeast Anticancer Drug Screen. Data for the cln2 rad14 strain (AID 165);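 further: 0% = growth equal to vehicle treated cultures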; conditions: S. cerevisiae cln2 rad14 strain, stronger effect = higher value
# Procedure, shortened: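 Test compounds were added to cln2 rad14 yeast cultures; inhibition of growth was then determined by comparison with vehicle treatment.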
# [9] = NCI Yeast Anticancer Drug Screen. Data for the bub3 strain (AID 167); conditions: S. cerevisiae bub3 mutant strain, stronger effect = higher value
# Procedure, shortened: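 Mutant yeast screening strain plus compound; vehicle-treated cultures serve as the 0% inhibition reference.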
# [10] = NCI Yeast Anticancer Drug Screen. Data for the wt2 strain (AID 169); conditions: S. cerevisiae wt2 strain growth inhibition, stronger effect = higher value
# Procedure, shortened: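 The panel's yeast strains carry defined changes in DNA repair or cell cycle genes. Each strain is grown with compound, and growth loss is scored relative to vehicle.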
# [11] = NCI Yeast Anticancer Drug Screen. Data for the mlh1 strain (AID 171);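 further: 0% = growth of vehicle-treated control cultures of the same strain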; conditions: S. cerevisiae mlh1 strain growth inhibition, stronger effect = higher value
# Procedure, shortened: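 Inhibition values reflect reduced yeast growth in the presence of compound, referenced to vehicle controls, using a strain chosen for its alteration in DNA repair or cell cycle control.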
# [12] = NCI Yeast Anticancer Drug Screen. Data for the sgs1 strain (AID 173);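 further: 0% = growth of vehicle-only control cultures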; conditions: S. cerevisiae sgs1 mutant, stronger effect = higher value
# Procedure, shortened: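 Vehicle-treated cultures served as reference for growth inhibition of a yeast strain altered in DNA damage repair or cell cycle control after compound exposure.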
# [13] = NCI Yeast Anticancer Drug Screen. Data for the mlh1 rad18 strain (AID 175); conditions: S. cerevisiae mlh1 rad18 strain growth inhibition, stronger effect = higher value
# Procedure, shortened: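 Inhibition values reflect reduced growth of mutant yeast versus vehicle-treated controls following compound exposure; the mutations affect DNA damage repair.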
# [14] = NCI Yeast Anticancer Drug Screen. Data for the rad18 strain (AID 177); conditions: S. cerevisiae rad18 mutant growth inhibition, stronger effect = higher value
# Procedure, shortened: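 Steps: expose repair-mutant yeast to compound; measure growth; express as inhibition relative to vehicle control.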
# [15] = NCI Yeast Anticancer Drug Screen. Data for the CLN2oe strain (AID 163);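 further: 0% = growth of vehicle-only control cultures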; conditions: S. cerevisiae CLN2oe strain, stronger effect = higher value
# Procedure, shortened: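 First, the altered yeast strain was treated with each compound; second, its growth was measured; finally, inhibition was derived by comparison with vehicle controls.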
# [16] = at 5.0 µM (retest, dose inferred, filed as 0.5)
# [17] = at 50.0 µM (retest, dose inferred, filed as 5.0)
smiles,measurement,setting,value
COc1ccc(/C=C/C(=O)c2ccccc2)cc1OC,growth inhibition,[1]; at 1.2 µM,-42% (inactive)
same,growth inhibition,[1]; at 3.7 µM,-42% (inactive)
same,growth inhibition,[1]; at 11.0 µM,-30% (inactive)
same,growth inhibition,[1]; at 33.0 µM,19% (inactive)
same,growth inhibition,[1]; at 100.0 µM,95% (active)
same,growth inhibition,[2]; at 1.2 µM,-2% (inactive)
same,growth inhibition,[2]; at 3.7 µM,-15% (inactive)
same,growth inhibition,[2]; at 11.0 µM,-2% (inactive)
same,growth inhibition,[2]; at 33.0 µM,28% (inactive)
same,growth inhibition,[2]; at 100.0 µM,92% (active)
same,growth inhibition,[3]; at 1.2 µM,16% (inactive)
same,growth inhibition,[3]; at 3.7 µM,11% (inactive)
same,growth inhibition,[3]; at 11.0 µM,28% (inactive)
same,growth inhibition,[3]; at 33.0 µM,27% (inactive)
same,growth inhibition,[3]; at 100.0 µM,75% (active)
same,growth inhibition,[4]; at 1.2 µM,-3% (inactive)
same,growth inhibition,[4]; at 3.7 µM,-30% (inactive)
same,growth inhibition,[4]; at 11.0 µM,-24% (inactive)
same,growth inhibition,[4]; at 33.0 µM,55% (inactive)
same,growth inhibition,[4]; at 100.0 µM,96% (active)
same,growth inhibition,[5]; at 1.2 µM,12% (inactive)
same,growth inhibition,[5]; at 3.7 µM,1% (inactive)
same,growth inhibition,[5]; [16],22% (inactive)
same,growth inhibition,[5]; at 11.0 µM,-5% (inactive)
same,growth inhibition,[5]; at 33.0 µM,44% (inactive)
same,growth inhibition,[5]; [17],48% (inactive)
same,growth inhibition,[5]; at 50.0 µM,6.55% (inactive) and 84.3% (active)
same,growth inhibition,[5]; at 100.0 µM,96% (active)
same,growth inhibition,[6]; at 1.2 µM,-6% (inactive)
same,growth inhibition,[6]; at 3.7 µM,-12% (inactive)
same,growth inhibition,[6]; [16],-16% (inactive)
same,growth inhibition,[6]; at 11.0 µM,-2% (inactive)
same,growth inhibition,[6]; at 33.0 µM,47% (inactive)
same,growth inhibition,[6]; [17],59% (inactive)
same,growth inhibition,[6]; at 50.0 µM,54% (inactive) and 84% (active)
same,growth inhibition,[6]; at 100.0 µM,95% (active)
same,growth inhibition,[7]; [16],15% (inactive)
same,growth inhibition,[7]; [17],54% (inactive)
same,growth inhibition,[7]; at 50.0 µM,51.9% (inactive) and 80.3% (active)
same,growth inhibition,[8]; [16],30% (inactive)
same,growth inhibition,[8]; [17],34% (inactive)
same,growth inhibition,[8]; at 50.0 µM,-16.2% (inactive) and 58.3% (inactive)
same,growth inhibition,[9]; at 1.2 µM,4% (inactive)
same,growth inhibition,[9]; at 3.7 µM,14% (inactive)
same,growth inhibition,[9]; [16],16% (inactive)
same,growth inhibition,[9]; at 11.0 µM,-36% (inactive)
same,growth inhibition,[9]; at 33.0 µM,62% (inactive)
same,growth inhibition,[9]; [17],88% (active)
same,growth inhibition,[9]; at 50.0 µM,67.5% (inactive) and 83.8% (active)
same,growth inhibition,[9]; at 100.0 µM,95% (active)
same,growth inhibition,[10]; at 1.2 µM,-30% (inactive)
same,growth inhibition,[10]; at 3.7 µM,-33% (inactive)
same,growth inhibition,[10]; at 11.0 µM,-34% (inactive)
same,growth inhibition,[10]; at 33.0 µM,38% (inactive)
same,growth inhibition,[10]; at 100.0 µM,95% (active)
same,growth inhibition,[11]; at 1.2 µM,20% (inactive)
same,growth inhibition,[11]; at 3.7 µM,19% (inactive)
same,growth inhibition,[11]; at 11.0 µM,17% (inactive)
same,growth inhibition,[11]; at 33.0 µM,67% (inactive)
same,growth inhibition,[11]; at 100.0 µM,95% (active)
same,growth inhibition,[12]; at 1.2 µM,-11% (inactive)
same,growth inhibition,[12]; at 3.7 µM,-2% (inactive)
same,growth inhibition,[12]; at 11.0 µM,5% (inactive)
same,growth inhibition,[12]; at 33.0 µM,51% (inactive)
same,growth inhibition,[12]; at 100.0 µM,96% (active)
same,growth inhibition,[13]; [16],3% (inactive)
same,growth inhibition,[13]; [17],79% (active)
same,growth inhibition,[13]; at 50.0 µM,17.4% (inactive) and 76.2% (active)
same,growth inhibition,[14]; at 1.2 µM,-12% (inactive)
same,growth inhibition,[14]; at 3.7 µM,-20% (inactive)
same,growth inhibition,[14]; at 11.0 µM,-8% (inactive)
same,growth inhibition,[14]; at 33.0 µM,72% (active)
same,growth inhibition,[14]; at 100.0 µM,95% (active)
N/C(=N/N=C/c1cc(Br)cc(Br)c1O)NO,growth inhibition,[1]; at 1.2 µM,-37% (inactive)
same,growth inhibition,[1]; at 3.7 µM,-26% (inactive)
same,growth inhibition,[1]; at 11.0 µM,17% (inactive)
same,growth inhibition,[1]; at 33.0 µM,90% (active)
same,growth inhibition,[1]; at 100.0 µM,97% (active)
same,growth inhibition,[2]; at 1.2 µM,-94% (inactive)
same,growth inhibition,[2]; at 3.7 µM,-40% (inactive)
same,growth inhibition,[2]; at 11.0 µM,-13% (inactive)
same,growth inhibition,[2]; at 33.0 µM,90% (active)
same,growth inhibition,[2]; at 100.0 µM,98% (active)
same,growth inhibition,[3]; at 1.2 µM,-27% (inactive)
same,growth inhibition,[3]; at 3.7 µM,-24% (inactive)
same,growth inhibition,[3]; at 11.0 µM,-6% (inactive)
same,growth inhibition,[3]; at 33.0 µM,28% (inactive)
same,growth inhibition,[3]; at 100.0 µM,73% (active)
same,growth inhibition,[4]; at 1.2 µM,-36% (inactive)
same,growth inhibition,[4]; at 3.7 µM,-27% (inactive)
same,growth inhibition,[4]; at 11.0 µM,66% (inactive)
same,growth inhibition,[4]; at 33.0 µM,95% (active)
same,growth inhibition,[4]; at 100.0 µM,98% (active)
same,growth inhibition,[5]; at 1.2 µM,-39% (inactive)
same,growth inhibition,[5]; at 3.7 µM,-34% (inactive)
same,growth inhibition,[5]; [16],-1% (inactive)
same,growth inhibition,[5]; at 11.0 µM,6% (inactive)
same,growth inhibition,[5]; at 33.0 µM,90% (active)
same,growth inhibition,[5]; [17],99% (active)
same,growth inhibition,[5]; at 50.0 µM,96.1% (active)
same,growth inhibition,[5]; at 100.0 µM,97% (active)
same,growth inhibition,[6]; at 1.2 µM,-89% (inactive)
same,growth inhibition,[6]; at 3.7 µM,-62% (inactive)
same,growth inhibition,[6]; [16],13% (inactive)
same,growth inhibition,[6]; at 11.0 µM,-6% (inactive)
same,growth inhibition,[6]; at 33.0 µM,87% (active)
same,growth inhibition,[6]; [17],99% (active)
same,growth inhibition,[6]; at 50.0 µM,85.8% (active)
same,growth inhibition,[6]; at 100.0 µM,96% (active)
same,growth inhibition,[7]; [16],10% (inactive)
same,growth inhibition,[7]; [17],99% (active)
same,growth inhibition,[7]; at 50.0 µM,97.8% (active)
same,growth inhibition,[15]; at 1.2 µM,-6% (inactive)
same,growth inhibition,[15]; at 3.7 µM,-11% (inactive)
same,growth inhibition,[15]; at 11.0 µM,25% (inactive)
same,growth inhibition,[15]; at 33.0 µM,95% (active)
same,growth inhibition,[15]; at 100.0 µM,98% (active)
same,growth inhibition,[8]; [16],7% (inactive)
same,growth inhibition,[8]; [17],99% (active)
same,growth inhibition,[8]; at 50.0 µM,92.3% (active)
same,growth inhibition,[9]; at 1.2 µM,-40% (inactive)
same,growth inhibition,[9]; at 3.7 µM,-60% (inactive)
same,growth inhibition,[9]; [16],-5% (inactive)
same,growth inhibition,[9]; at 11.0 µM,44% (inactive)
same,growth inhibition,[9]; at 33.0 µM,93% (active)
same,growth inhibition,[9]; [17],99% (active)
same,growth inhibition,[9]; at 50.0 µM,87% (active)
same,growth inhibition,[9]; at 100.0 µM,97% (active)
same,growth inhibition,[10]; at 1.2 µM,-2% (inactive)
same,growth inhibition,[10]; at 3.7 µM,-9% (inactive)
same,growth inhibition,[10]; at 11.0 µM,35% (inactive)
same,growth inhibition,[10]; at 33.0 µM,94% (active)
same,growth inhibition,[10]; at 100.0 µM,98% (active)
same,growth inhibition,[11]; at 1.2 µM,-78% (inactive)
same,growth inhibition,[11]; at 3.7 µM,-40% (inactive)
same,growth inhibition,[11]; at 11.0 µM,58% (inactive)
same,growth inhibition,[11]; at 33.0 µM,93% (active)
same,growth inhibition,[11]; at 100.0 µM,97% (active)
same,growth inhibition,[12]; at 1.2 µM,-35% (inactive)
same,growth inhibition,[12]; at 3.7 µM,-28% (inactive)
same,growth inhibition,[12]; at 11.0 µM,59% (inactive)
same,growth inhibition,[12]; at 33.0 µM,93% (active)
same,growth inhibition,[12]; at 100.0 µM,96% (active)
same,growth inhibition,[13]; [16],16% (inactive)
same,growth inhibition,[13]; [17],99% (active)
same,growth inhibition,[13]; at 50.0 µM,98.7% (active)
same,growth inhibition,[14]; at 1.2 µM,-30% (inactive)
same,growth inhibition,[14]; at 3.7 µM,-20% (inactive)
same,growth inhibition,[14]; at 11.0 µM,75% (active)
same,growth inhibition,[14]; at 33.0 µM,94% (active)
same,growth inhibition,[14]; at 100.0 µM,97% (active)
